# Screening results: PubChem, Corson Lab, School of Medicine, Indiana University
# The sample as a whole holds a higher share of hits than the screen did.
# FECH block: inhibitors of human ferrochelatase; P22830; purified FECH, Ni-mesoporphyrin absorbance 550 nm; calls only at 10 µM (by protocol); hit rate 3.3% among 20,000; AID 1671448;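 active = enzyme reaction rate more than 3 SD below the solvent-only control wells on the same plate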;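 note: lower slope than DMSO wells means FECH inhibition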
# Target sequence (P22830 whole entry, looked up): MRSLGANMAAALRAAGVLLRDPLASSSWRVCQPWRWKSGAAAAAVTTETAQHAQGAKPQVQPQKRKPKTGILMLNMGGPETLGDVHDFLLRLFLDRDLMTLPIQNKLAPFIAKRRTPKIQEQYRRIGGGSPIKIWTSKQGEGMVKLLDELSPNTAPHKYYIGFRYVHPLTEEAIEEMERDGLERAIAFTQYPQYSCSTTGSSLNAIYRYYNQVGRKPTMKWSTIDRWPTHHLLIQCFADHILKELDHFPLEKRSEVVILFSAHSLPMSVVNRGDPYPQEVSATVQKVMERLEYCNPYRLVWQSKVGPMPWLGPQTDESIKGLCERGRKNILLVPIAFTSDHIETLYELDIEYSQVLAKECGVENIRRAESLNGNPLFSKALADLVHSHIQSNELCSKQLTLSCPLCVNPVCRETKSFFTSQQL
# An asterisk follows results filed as active; i = inactive; + = active, no number.
SMILES,FECH block
CCc1cccc(NC(=O)CN2C(=O)CC(c3ccccc3)=Nc3ccccc32)c1,i
Cc1ccc(C)c(NC(=O)CN2CCCN(Cc3cccc(F)c3)S2(=O)=O)c1,i
CC(C)CC(=O)Nc1nc2n(n1)C(c1c(F)cccc1Cl)C=C(c1ccccc1)N2 (stereo not drawn),+
NS(=O)(=O)c1ccc(NC(=O)c2c(-c3ccccc3)c(-c3ccccc3)n[nH]c2=O)cc1,i
Cc1ccc(CN2c3ccccc3-c3nc(SCC(=O)Nc4cc(Cl)ccc4C)ncc3S2(=O)=O)cc1,i
CCCNC(=O)c1[nH]cnc1C(=O)NCCc1c[nH]c2ccccc12,i
COc1ccccc1NC(=O)CN1CCCN(Cc2cccc(F)c2)S1(=O)=O,i
Cc1cc(NC(=O)c2ccc(C(F)(F)F)cc2)n(-c2ncnc3c2cnn3-c2ccc(Cl)cc2)n1,i
CCCc1cnc(C)nc1-c1cccc(NC(C)=O)c1,+
CCOC(=O)N1CCC(NC(C)c2ccccc2-n2cccn2)CC1 (stereo not drawn),i
Cc1ccc(C2=CC(c3ccccc3Cl)n3nc(NC(=O)c4cccnc4)nc3N2)cc1 (stereo not drawn),+
CCc1ccc2c(c1)-c1ccccc1S(=O)(=O)N2CC(=O)NCc1ccccn1,+
Cc1cccc(CN2CCCN(CC(=O)Nc3ccc(C)cc3C)S2(=O)=O)c1,+
COc1cccc(S(=O)(=O)N2CCN(Cc3nc4cccnc4n3-c3ccc(C)cc3)CC2)c1,i
Cc1ccc(NCc2cc(=O)n3[nH]c(-c4ccc(C(C)(C)C)cc4)nc3n2)c(C)c1,+
CCCc1c(C)nc2ncnn2c1Sc1ccc(NC(C)=O)cc1,i
CC(C)OCCCNc1nc(Nc2ccc(F)cc2)c2cnn(-c3ccccc3)c2n1,i
CCn1nc(C(=O)O)c2c1CCN(C(=O)C1CCN(C(=O)C(C)C)CC1)C2,i
Cc1ccc(CN2CCCN(CC(=O)Nc3cc(C)ccc3C)S2(=O)=O)cc1,i
CCN(Cc1cnn(CC)c1)C(=O)C/C=C/c1ccccc1,i
O=S(=O)(NCc1ccccc1)NC1CCCN(c2ncccn2)C1 (stereo not drawn),i
O=C(O)C1CC(=O)N(CCc2cccnc2)C1 (stereo not drawn),i
CN(Cc1cnc(N)nc1)Cc1nc(-c2ccccc2)no1,i
Cc1ccc(C2=CC(c3ccccc3Cl)n3nc(NS(=O)(=O)c4ccc(C)cc4)nc3N2)cc1 (stereo not drawn),i
CCN(CC)C(=O)C1CCN(c2ccc(-c3cccs3)nn2)CC1,i
SMILES,FECH block
CCOc1ccc(NC(=O)NCCn2c(-c3ccncc3)nc3cccnc32)cc1,i
Cc1cc(Nc2ccc(F)cc2)n2nc(-c3cccnc3)nc2n1,i
Cc1cc(Sc2ccccc2NC(=O)COc2ccc(Cl)cc2)n2nc(-c3ccccc3)nc2n1,i
Cc1nc(C)c(CC(=O)NCc2cccc(OC(F)(F)F)c2)s1,i
COc1ccc(CNC(=O)CSc2cc(N3CCCCC3)ncn2)cc1,i
O=C(c1ccc(Br)o1)N1CCN(S(=O)(=O)c2cc3c4c(c2)CCN4C(=O)CC3)CC1,i
Cc1ccc(Cl)cc1NC(=O)N1CCC(n2cnc3cccnc32)CC1,i
C=Cc1cccc(CN2CCC3(CC2)CNC(=O)C3)c1,i
CCOC(=O)c1cc2n(n1)CC(C)(C(=O)NCCC(C)C)N(c1ccc(Cl)cc1)C2=O (stereo not drawn),i
Cc1ccc(S(=O)(=O)N(Cc2ccccc2C)c2nc3nc(C)cc(C)n3n2)cc1,+
O=C(NCCN1N=C(c2ccccc2)CCC1=O)c1cccc2ccnn12,+
O=C(O)CCCC(=O)Nc1nc2n(n1)C(c1ccc(Cl)cc1)C=C(c1ccc(Cl)cc1)N2 (stereo not drawn),i
COc1ccccc1NC(=O)CN1CCCN(Cc2ccc(C)cc2)S1(=O)=O,i
CC(C)NC(=O)[C@@H]1C[C@H](N)CN1C(=O)c1cccc2c3c([nH]c12)CCCC3,+
CC(C)CC1(CO)CCCN(C(=O)CCC(=O)NC2CCCC2)C1 (stereo not drawn),i
CCc1csc(CNC(=O)c2cc(C3CC3)[nH]n2)n1,i
CCOc1ccc(NC(=O)CN2CCCN(Cc3cc(C)ccc3C)S2(=O)=O)cc1,+
C=CCC1(CC=C)CCCN1C(=O)C(=O)N1CCOCC1,i
Cc1cc(N2CCCC2)nc(Nc2ccc(NC(=O)c3ccc(F)cc3)cc2)n1,i
CCCc1c(C)nc2ncnn2c1Sc1ccc(NC(=O)c2ccc(OC)c(OC)c2)cc1,+
Cc1ccc(C(=O)O)c(N2CCC(CC3CC3)(C(=O)O)CC2)n1,i
CCCCc1cn(C2CCN(C(=O)C3CC(=O)N(C(C)(C)C)C3)CC2)nn1 (stereo not drawn),i
CC(=O)NCCc1cn(-c2ccc3c(c2)CCCN3C(C)=O)cn1,i
CCOc1ccc(CC(=O)Nc2cc(C)nn2-c2ncnc3c2cnn3-c2ccc(Cl)cc2)cc1,+
CC(C)c1ccc2c(c1)-c1ccccc1S(=O)(=O)N2CC(=O)NCc1ccccn1,+
SMILES,FECH block
Fc1ccc(N2CCC(NCC3(Cn4cccn4)CC3)C2)cc1 (stereo not drawn),i
CCCC(=O)N(Cc1nc2nc(C)cc(C)n2n1)c1ccccc1OC,i
CN(Cc1ccccc1)Cc1cc(C(=O)N(C)Cc2ccoc2)no1,i
CCOc1ccc(CNC(=O)CN2C(=O)CN(C)C(=O)c3ccccc32)cc1OC,i
Cc1cccc(OCC(=O)Nc2cc(C)nn2-c2ncnc3c2cnn3-c2cccc(C)c2C)c1,i
COc1cc(NC(=O)N2CCC(n3cnc4cccnc43)CC2)cc(OC)c1,i
CN1CC2(CCN(C(=O)CNS(=O)(=O)c3cccs3)C2)OC1=O (stereo not drawn),i
Cc1ccccc1OCC(=O)Nc1ccccc1Sc1c(C)c(C)nc2ncnn12,+
CCC(=O)Nc1cc(C)nn1-c1ncnc2c1cnn2-c1ccc(C)cc1C,i
CC(=O)Nc1nc2n(n1)C(c1c(F)cccc1Cl)C=C(c1ccc(Cl)cc1)N2 (stereo not drawn),i
Cc1ccc(OCC(=O)Nc2ccccc2Sc2c(C)c(C)nc3ncnn23)cc1,i
COc1ccccc1CNC(=O)CN(C)Cc1c(C)nn(C)c1C,i
O=C(NCc1ccccc1-n1ccnc1)c1ccc(Cl)cn1,i
Cc1nc(C(C)NC(=O)CSc2ccncc2)n[nH]1 (stereo not drawn),i
CC(C)CC(=O)Nc1nc2n(n1)C(c1ccccc1Cl)C=C(c1ccc(Cl)cc1)N2 (stereo not drawn),i
O=C(Cc1ccncc1)N1CCc2nnc(CCc3ccccc3)n2CC1,i
CCc1c(C)nc2ncnn2c1Sc1ccc(NC(=O)Nc2ccc(C)c(F)c2)cc1,+
Cc1cc(C)n2nc(N(Cc3ccccc3C)S(=O)(=O)c3ccccc3)nc2n1,i
COCc1nc2cccnc2n1C1CCN(S(=O)(=O)c2ccc(Br)cc2)CC1,i
C=CCn1cc(CN2CCN(c3ccccc3OCC)CC2)c(C)n1,i
Cn1c(=O)c(C(=O)N2CCN(C3CCCCC3)CC2)nc2ccccc21,i
Cc1ccn2c(=O)cc(COc3cccc(NC(=O)COc4ccccc4Cl)c3)nc2c1,i
COCc1nc(CNC(=O)c2c(C)nc3ccc(Cl)cn23)no1,i
Cc1cc(C)cc(CCC(=O)NCc2cnc(C)cn2)c1,i
CCC(C)N(Cc1ccc(C)cc1)Cc1ncnn1CC (stereo not drawn),i
COc1ccc(S(=O)(=O)N2CCC(n3c(C(F)(F)F)nc4cccnc43)CC2)cc1OC,+
CN(CCCNC(=O)C1CCCN1c1nnc(N2CCCC2=O)s1)C1CCCCC1 (stereo not drawn),i
